TDP1 cell CPT: qHTS for Inhibitors of human tyrosyl-DNA phosphodiesterase 1 (TDP1): qHTS in cells in presence of CPT; actives 12% (n = 420,000); Potency, µM (top dose mostly 46.2 µM), for the others: top-dose activity change, negative = growth inhibition, hits mostly inhibitors; chicken DT40 Tdp1-/-;hTDP1 cells + 20 nM CPT, ATP luminescence, 48 h; note: potency is the fitted concentration of half-maximal effect; nearly all actives have a fitted effect of over 55% in size
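Chicken DT40 Tdp1-/- cells complemented with human TDP1, 400 cells/well, exposed to compounds plus 20 nM camptothecin for at least 48 h at 37 C; viability read as ATP content by CellTiter-Glo luminescence.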
HT1080-NT tox: qHTS for induction of synthetic lethality in tumor cells producing 2HG: qHTS for the HT-1080-NT fibrosarcoma cell line | Potency, µM (doses to about 46.1 µM), for the others: at the highest dose activity, negative = less viability, usual class: cytotoxic | actives 1.6% (n = 360,000) | HT-1080-NT fibrosarcoma viability, CellTiter-Glo ATP luminescence, 48 h;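 note: NT is the 2HG producing partner of a matched IDH1 knockdown line; potency is the fitted concentration of half-maximal effect; 0% = DMSO-treated cells and -100% = media-only wells without cells; nearly all actives have a fitted effect of over 55% in size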
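Luminescent CellTiter-Glo readout after 48 hours of compound exposure at 37 degrees C defined viability of HT-1080-NT cells. Activity was normalized to DMSO wells and cell-free media wells; concentration-response curves were fitted and assigned curve classes.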
HT1080 IDH1KD tx: qHTS for induction of synthetic lethality in tumor cells producing 2HG: qHTS for the HT-1080-IDH1KD cell line | HT-1080 IDH1 knockdown viability, ATP luminescence, 48 h | Potency, µM (doses to about 46.1 µM), for the others: top-dose activity, negative = toxicity, actives largely listed as cytotoxic | actives 2% (n = 360,000) | AID 686971, 2013;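 note: potency is the fitted concentration of half-maximal effect; 0% = DMSO wells and -100% = cell-free medium wells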
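After a 2 h attachment period, IDH1KD HT-1080 cells took pin-transferred compound for 48 h at 37 °C; ATP-based luminescence after 10 min room-temperature reagent incubation reported viability.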
IL1B secr inh: qHTS for Inhibitors of Inflammasome Signaling: IL-1-beta AlphaLISA Primary Screen; actives 4.7% (n = 360,000); THP-1 LPS/ATP IL-1B secretion, AlphaLISA, 16 h; hits give low values; activity change, % at 57.5 µM; in the data active = activity change below about -50%; inconclusive = mostly about -30% to -49%
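Secreted IL-1B measured by AlphaLISA bead assay after 16 h compound exposure of THP-1 cells; compounds (final up to 57.5 uM) added 1 h before LPS (250 ng/mL) and ATP (1.25 mM) stimulation; lower signal means less secretion.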
DT40 TDP1 no CPT: qHTS for Inhibitors of human tyrosyl-DNA phosphodiesterase 1 (TDP1): qHTS in cells in absence of CPT | DT40 Tdp1-/- hTDP1 cells, no CPT, ATP luminescence, 48 h | Potency, µM (top dose mostly 46.2 µM), for the others: at the highest dose activity change, negative = growth inhibition, usual class: inhibitors | actives 15% (n = 420,000) | AID 686978, 2013; note: potency is the fitted concentration of half-maximal effect; nearly all actives have a fitted effect of over 55% in size
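Growth kinetics read by CellTiter-Glo luminescence after ≥48 hr at 37 °C. Cells: DT40 Tdp1-/- stably carrying human TDP1, 400 per well, compound exposure in the absence of CPT (DMSO vehicle).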
Active calls of the source: *; ? = inconclusive; / = no result given; [ ] = remark or other dose. Sampled rows, rich in hits. Any-hit rate of the full collection: about 19%. Unless noted, calls come from the whole dose curve; as a rule, active = well fitted curve in the direction sought with a large enough effect; inconclusive = small, poorly fitted or top-dose-only effect, or another doubt; inactive = no such curve, though single readings can be large; an effect the other way counts as inactive or inconclusive. Unless noted, % is set by controls: 0 for no effect and ±100 for the full control effect.

SMILES	TDP1 cell CPT	HT1080-NT tox	HT1080 IDH1KD tx	IL1B secr inh	DT40 TDP1 no CPT
CC(=O)O/N=C/c1c(C)c(C=O)n2ccccc12	?	13.3%	-1.1%	-13.8	-1.8%
Nc1ccccc1C(=O)/C=C/c1ccc2c(c1)OCO2	?	-21.7%	-20.3%	-3.0	?
c1cnc2nc(-c3ccc4c(c3)OCO4)cn2c1	-13.4%	-19.5%	?	-18.6	?
C[C@@H]1CN([C@@H](C)CO)C(=O)c2cc(Br)cnc2O[C@H]1CN(C)C(=O)C1CCCCC1	-12.1%	-4.7%	-11.0%	28.6	-18.9%
Cc1ccc(C(=O)Nc2ccccc2C(=O)NCc2ccco2)cc1S(=O)(=O)N1CCCCC1	?	-11.9%	-9.5%	1.7	16.4µM*
CCCCN(C=O)c1c(CC)nc2c(OCCn3cccc3)cccn12	?	-3.7%	2.2%	-10.1	23.1µM*
Cn1nc(-c2ccc(OCC(=O)NCC3CCCO3)cc2)c2ccccc2c1=O (centres undefined)	18.4µM*	-11.5%	-1.1%	42.2	11.6µM*
CC(/C=C1\SC(=Nc2cccnc2)NC1=O)=C\c1ccccc1	4.11µM*	-16.1%	0.0%	-12.2	2.91µM*
COc1cc(/C=N/NC(=O)COc2c(C)cc([N+](=O)[O-])cc2C)ccc1OC(=O)c1ccccc1	13µM*	?	18.4µM*	62.5	20.6µM*
O=Cc1sc(Nc2ccccc2)nc1Cl	-28.8%	-19.7%	-13.3%	-16.7	?
COc1ccc(-c2nnc(SCC(=O)Nc3c(C)cccc3C)nc2-c2ccc(OC)cc2)cc1	?	/	/	/	1.84µM*
Cc1ccc(-c2nc3scc(CCNC(=O)Cc4ccc(Cl)cc4)n3n2)cc1	14.6µM*	/	/	/	18.4µM*
CSc1cccc(NC(=O)COC(=O)c2ccccn2)c1	-8.5%	-1.6%	0.0%	11.6	?
N#Cc1ccsc1NC(=O)CN1C(=O)NC2(CCCCC2)C1=O	2.1%	0.0%	6.2%	20.1	21.0%
CCOc1ccccc1NC(=O)Cn1c(=O)oc2cc(S(=O)(=O)NCc3ccccc3)ccc21	13µM*	/	/	/	?
Cc1c(NC(=O)Nc2ccc(Cl)c(Cl)c2)sc2nc3n(c(=O)c12)CCC(C)CC3 (centres undefined)	5.17µM*	/	/	/	8.2µM*
CCOC(=O)COc1ccc(CC)cc1C(=O)c1ccn2nc(-c3ccc(Cl)cc3)cc2n1	20.6µM*	/	/	/	20.6µM*
CCOC(=O)c1c(C)[nH]c(C(=O)OCC(=O)c2ccccc2)c1C	?	4.0%	3.9%	-12.8	?
CC(=C/c1ccc(C(C)C)cc1)/C=N/NC(=O)Cn1nc(C)cc1C	?	-1.4%	-16.8%	-13.6	29.1µM*
O=C(NCc1ccco1)c1[nH]c(C(F)(F)F)nc1-c1ccccc1	-11.0%	1.4%	5.9%	2.2	-27.8%
Clc1ccc(/C=C/c2nc(Cl)c(-c3ccc(Cl)cc3)c(Cl)n2)cc1	1.7%	3.5%	-10.1%	-16.2	-47.4%
CC(C)(C)c1ccc(C(=O)CSc2nc3ccccc3c(=O)[nH]2)cc1	2.82µM*	-0.4%	1.0%	27.2	2.82µM*
COc1ccc(S(=O)(=O)NCC(c2cccnc2)N2CCN(c3ccccc3)CC2)cc1C (centres undefined)	?	-8.7%	-4.9%	-5.4	?
CCOc1cccc(CN2CCC(n3nccc3NC(=O)C3CC3)CC2)c1O	-8.6%	12.1%	17.3%	12.3	-21.0%
Cc1ccc(-c2nnc(SCC(=O)NCCN3C(=O)CSC3=O)n2C)cc1	7.6%	13.5%	8.5%	5.8	1.2%
N#Cc1ccccc1NC(=O)CSc1nnc(-c2ccccc2)n1-c1ccccc1	23.1µM*	-1.5%	-9.4%	25.6	?
N#C/C(=C\c1ccc(Cl)cc1)C(=O)NC1CC1	-28.2%	3.0%	-15.8%	?	?
